Most compounds without a hit are left out; they make up all but 10% or so of the library.
NIH3T3 tox: cytotoxic compounds in NIH 3T3 cells | NIH 3T3 viability, CellTiter-Glo ATP luminescence, 48-72 h | Potency, µM (highest dose often 96.7 µM), for inactives: top-dose activity change, negative = cytotoxicity, actives largely listed as inhibitors | hit rate 4.3% among 94,000; also: nearly all actives have a fitted effect of over 55% in size
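Mouse fibroblast NIH 3T3 cells, 400 per well, received compound via pintool and were incubated for 48 or 72 hr prior to CellTiter-Glo ATP luminescence measurement.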
FLuc inh: blocks purified firefly luciferase enzyme activity. P08659. purified P. pyralis luciferase, luminescence, biochemical. Potency, µM (doses to about 115 µM), hits mostly inhibitors. hit rate 2.5% among 76,000; also: nearly all actives have a fitted effect of over 65% in size
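Purified 10nM P. pyralis luciferase with 10uM D-luciferin and 10uM ATP in 50mM Tris acetate pH 7.5, 10mM Mg acetate, 0.01% Tween-20, 0.05% BSA. qHTS titration; luminescence read by CCD imager.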
HEK cytotox: cytotoxic compounds in HEK 293 cells; HEK 293 viability, ATP luminescence (CellTiter-Glo), 48-72 h; Potency, µM (doses to about 115 µM), for the others: at the top dose activity change, negative = cytotoxicity, actives largely listed as inhibitors; hit rate 6.6% among 94,000; also: nearly all actives have a fitted effect of over 60% in size
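HEK 293 seeded at 250 cells/well receive compound via pintool. After 48 or 72 hr at 37 degree Celsius, 5% CO2 and 95% humidity, CellTiter-Glo is dispensed and luminescence read following 10 min at room temperature.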
hNpr1 antagonist: human Npr1 receptor antagonism. hit rate 1.6% among 76,000. P16066. Potency, µM (highest dose often 46.3 µM), without a hit: top-dose activity change, negative = inhibition, usual class: inhibitors. HEK293 hNpr1 GloSensor cGMP, ANP-stimulated luminescence; calls by dose curve; also: nearly all actives have a fitted effect of over 60% in size
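Compound pre-incubated 30 min at room temperature on GloSensor-loaded HEK293 cells stably carrying hNpr1 and the pGS-40F cGMP biosensor. Stimulation uses hNppA at 0.1 nM final; luminescence is taken at baseline and 20 min post-agonist.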
GPT2 inhibitor: blocks human glutamate pyruvate transaminase 2. Recombinant GPT2, coupled pyruvate oxidase/HRP Amplex Red fluorescence. hit rate 0.25% among 100,000. Q8TD30. Potency, µM (series often up to 57.7 µM), for inactives: at the top dose activity change, negative = inhibition, hits mostly inhibitors; also: nearly all actives have a fitted effect of over 60% in size
Target sequence (Q8TD30 whole entry, looked up): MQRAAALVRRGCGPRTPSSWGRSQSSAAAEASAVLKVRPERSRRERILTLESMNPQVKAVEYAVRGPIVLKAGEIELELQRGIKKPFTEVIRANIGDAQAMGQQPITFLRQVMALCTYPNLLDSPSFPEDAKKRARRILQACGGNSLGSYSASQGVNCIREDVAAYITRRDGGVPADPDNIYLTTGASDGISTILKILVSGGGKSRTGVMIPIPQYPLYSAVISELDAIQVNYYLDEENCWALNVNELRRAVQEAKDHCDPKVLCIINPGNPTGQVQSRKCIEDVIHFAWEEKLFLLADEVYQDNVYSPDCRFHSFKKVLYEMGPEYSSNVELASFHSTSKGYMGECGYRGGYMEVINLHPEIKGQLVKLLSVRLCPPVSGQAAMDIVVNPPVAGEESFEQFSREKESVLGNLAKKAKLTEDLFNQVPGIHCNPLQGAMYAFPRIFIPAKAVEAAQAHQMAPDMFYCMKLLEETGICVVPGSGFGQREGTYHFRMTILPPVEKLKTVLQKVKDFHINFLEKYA
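Recombinant GPT2 (10ng/uL) with 250uM a-KG and 2mM L-alanine, 30 min at room temperature, in HEPES pH 7.5 buffer. Pyruvate detected by pyruvate oxidase/HRP/Amplex Red fluorescence after 30 min in the dark; AOA (50uM) as positive control.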
* = called active by the depositor; i = inactive; u = inconclusive; x = not tested or not shown; ! = not active in a repeat; [ ] = remark or other dose. Unless noted, calls follow the shape of the dose curve; as a rule, active = well fitted curve in the direction sought with a large enough effect; inconclusive = small, poorly fitted or top-dose-only effect, or another doubt; inactive = no such curve, though single readings can be large; an effect the other way counts as inactive or inconclusive. % is scaled to controls: 0 for no effect and ±100 for the full control effect; potency is read from the fitted curve at half-maximal effect.

SMILES	NIH3T3 tox	FLuc inh	HEK cytotox	hNpr1 antagonist	GPT2 inhibitor
COC(=O)c1ccc2nc(C[C@@H]3C[C@@H](C(C)C)[C@H](CNS(=O)(=O)c4ccccc4)C=C3C)[nH]c2c1	32µM*	i	28µM*	-6%	-10%
COc1cccc(C(=O)N2CCc3[nH]nc(C(=O)NCCCc4ccccc4)c3C2)c1	32µM*	i	u	-29%	i
Cc1ccccc1NCc1nc2c(n1Cc1ccccc1)C(=O)N(C)CCN2	-13%[138 µM]	i	u	-22%[70.6 µM]	-11%[88.5 µM]
O=C(COc1ccccc1)N1CCc2c(n(Cc3cccnc3)n(CCc3ccccc3)c2=O)C1	35µM*	i	-32%	-5%	i
O=C1Cc2c(-c3ccccc3OCc3ccccc3)n[nH]c2CN1CCOc1ccccc1	u	i	u	-18%	-5%
COc1ccc(S(=O)(=O)N2CCOC[C@H](Oc3ccc(C(F)(F)F)cn3)C2)cc1	u	i	100µM*	u	0%[88.5 µM]
Cc1ccc(NC(=O)N2CCC(OC3CCN(S(C)(=O)=O)CC3)CC2)cc1Cl	u	i	u	u	i
O=C(Nc1cccc(F)c1)N1Cc2[nH]cnc2C[C@H]1c1nc(-c2ccc3c(c2)OCO3)no1	u	i	u	-24%	-5%
O=C1Nc2ccccc2CN(Cc2ccc(F)cc2)C12CCNCC2	u	x	40µM*	x	3%
COc1ccc(C(=O)N2CCC3(C2)C(=O)N(CCc2ccccc2)c2ccccc23)cc1 (centres undefined)	u	i	40µM*!	u	3%
COc1ccc(-c2nc(N3CCOC[C@H]3C)cc3c2CN(C(C)C)C3=O)cc1	79µM*	i	112µM*	3%[70.6 µM]	-2%[88.5 µM]
O=C(C1CCCN1C(=O)C1CCCC1)N1CCC(N2Cc3cccn3C2=O)CC1 (centres undefined)	-4%	x	i	x	i
O=C(NCC1CC1)c1ccc2nc(-c3ccccn3)oc2c1	u	x	112µM*	x	i
Cc1oc2c(c1C(=O)N1CCN(c3ccccc3)CC1)CN(Cc1ccccc1)CC2	u	i	u	-15%	i
COc1cccc(-c2ccc(CN3CCCC(NC(=O)C(C)C)C3)cc2)c1 (centres undefined)	u	x	40µM*	x	4%
Cc1cccc2nc(C(=O)N3CCC4(CC3)CC(c3ccccc3)CN(C)C4)cn12 (centres undefined)	-2%	i	u	3%	2%
c1ccc(C2CCN(c3ccc4nnc(-c5ccccn5)n4n3)CC2)cc1	32µM*	i	63µM*	-4%[70.6 µM]	-11%[88.5 µM]
CN(Cc1ccc2nonc2c1)Cc1cn(-c2ccccc2)nn1	-12%	i	u	4%	-1%[11.5 µM]
Cn1cc(CN2Cc3c(cc(N4CCOCC4)nc3-c3cccc(F)c3)C2=O)cn1	u	i	89µM*	-23%[70.6 µM]	i
C[S+](=O)([O-])N1CCN(CCn2nc3n(c2=O)CCCC3)CC1	-19%[138 µM]	x	2%[172 µM]	x	x
COC(=O)c1cccc(NC(=O)c2ccc3c(c2)N(C)C2CCCCN2C3=O)c1 (centres undefined)	u	u	u	-3%	i
COc1ccc(C)cc1NC(=O)N1CCCC1c1nncn1C1CCCC1 (centres undefined)	32µM*	i	6%	-2%	-26%
CCC(=O)NC[C@@H]1CC[C@H]2C[C@@H]1C2(C)C	-27%[174 µM]	i	-11%[230 µM]	6%[70.6 µM]	i
Cn1c2c(c3cc(F)ccc31)CN(C(=O)Nc1cccc(F)c1)CC2	22µM*	u	45µM*	-15%	0%
COc1cccc(-c2cn3cc(C(=O)Nc4ccc(F)cc4)nc3s2)c1	u	x	u	x	i
SMILES	NIH3T3 tox	FLuc inh	HEK cytotox	hNpr1 antagonist	GPT2 inhibitor
COc1ccc(CN2CC(c3ncc4c(-c5ccccc5)nccn34)C2)cc1O	89µM*	i	u	-25%[70.6 µM]	0%[88.5 µM]
Cc1cccc(-c2nc3cc(C(=O)NC4CCCCCC4)ccc3o2)n1	u	x	u	x	1%
CCOc1ccc(CC(=O)N2CCCN(S(C)(=O)=O)c3ccccc32)cc1OCC	-13%	i	-13%	7%	-7%
CN1CCN(c2ccc(-c3cn(C)c(=O)n4cc(CNc5ccccc5)nc34)cn2)CC1	50µM*	i	71µM*	-1%[70.6 µM]	i
Cc1nn(-c2ccccc2)c2c1C(C)N(CC1CN(Cc3ccc(F)cc3)C1)C2=O (centres undefined)	35µM*	x	u	x	x
O=C(O)c1cccc(-c2cccc(C(F)(F)F)c2)c1	-2%[138 µM]	x	i	x	-11%[88.5 µM]
O=C1c2cnc(-c3cccc(CO)c3)nc2OCCN1Cc1ccccc1	u	18µM*	u	-14%[70.6 µM]	-5%[88.5 µM]
Cc1cc(NC(=O)c2ccc3c(c2)OCCN(C2CCC2)C3)ccc1F	u	22µM*	u	-24%[70.6 µM]	-2%[88.5 µM]
COc1cncc(NC(=O)C2=NO[C@@H]3CN(Cc4ccccc4)C[C@H]23)c1	u	i	-28%[172 µM]	2%[70.6 µM]	-6%[88.5 µM]
Cn1ncc2c(C(=O)NCc3cccnc3)cc(-c3cccnc3)nc21	u	x	u	x	-13%
Cc1ccc(C(=O)NC2CCN(c3cn[nH]c(=O)c3)CC2)cc1C	-11%	i	-3%	2%	2%
C=CCN1C[C@@H]2C[C@@H](C(=O)NC)N(C(=O)c3cccc4c3OC(F)(F)O4)c3cccc(c32)C1=O	-14%[46.1 µM]	x	u	x	1%[27.3 µM]
CC1(COCC2CC2)COc2ccc(C(=O)Nc3ccc(Cl)cc3)cc2N1 (centres undefined)	35µM*	i	28µM*	u	-12%[88.5 µM]
CCOC(=O)C1CCCN(C(=O)c2cc(C(C)(C)C)nc3c2cnn3C)C1 (centres undefined)	u	x	u	x	-17%
COc1ccccc1-c1ccc2ncc(Nc3cccc(N[S+](C)(=O)[O-])c3)n2n1	u	i	63µM*	-20%[70.6 µM]	-4%[88.5 µM]
Cc1ccc(Nc2ccnc(N3CCC(C(=O)NCc4cccs4)CC3)n2)cc1	22µM*	x	18µM*	x	3%
